Measured values reported in PubChem BioAssay.
Calls of active or inactive are those of the source.

Columns and labels:
[1] = binders of probe aFSTL3 on microarray, primary screen, stem cell growth factor project, biochemical, small-molecule microarray, fluorescence 635/667 (AID 1064); conditions: higher = more signal;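 also: measures binding of the biotinylated anti-FSTL3 antibody to printed compounds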
[2] = binders from COS7 lysate, DM2A8 probe, primary screen, torsin A project, cell lysate, small-molecule microarray, fluorescence 635/667 (AID 1065); conditions: higher = more signal, COS7 lysate expressing mutant human TOR1A
[3] = binders of probe aFGF2 on microarray, primary screen, stem cell growth factor project, biochemical, small-molecule microarray, fluorescence 635/667 (AID 1067); conditions: higher = more signal;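 also: measures binding of biotinylated aFGF2 protein to printed compounds on slides; z-score merges feature fluorescence and signal-to-noise across triplicate slides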
[4] = binders of probe aFGF10 on microarray, primary screen, stem cell growth factor project, biochemical, small-molecule microarray, fluorescence 635/667 (AID 1071); conditions: higher = more signal;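 also: score merges 667 nm spot intensity and signal to noise from triplicate slides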
[5] = target: Neurogenic locus notch homolog protein 2 (Homo sapiens) (UniProt Q04721); experiment: Notch2 binders on small-molecule microarrays, primary screen, biochemical, small-molecule microarray, 635 nm fluorescence, stem cell growth factors (AID 1073); conditions: Notch2 binding, higher = more signal
[6] = target: Pro-neuregulin-1, membrane-bound isoform (Homo sapiens) (UniProt Q02297); experiment: NRG1 binders on small-molecule microarrays, primary screen, psychiatric disease protein project, biochemical, small-molecule microarray, fluorescence 635/667 (AID 1075); conditions: NRG1 binding, 635 nm fluorescence, higher = more signal;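 also: score combines 667 nm spot fluorescence with signal to noise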
Sequence of Pro-neuregulin-1, membrane-bound isoform (Homo sapiens) (Q02297 whole entry, looked up, the tested form may be a part, canonical isoform): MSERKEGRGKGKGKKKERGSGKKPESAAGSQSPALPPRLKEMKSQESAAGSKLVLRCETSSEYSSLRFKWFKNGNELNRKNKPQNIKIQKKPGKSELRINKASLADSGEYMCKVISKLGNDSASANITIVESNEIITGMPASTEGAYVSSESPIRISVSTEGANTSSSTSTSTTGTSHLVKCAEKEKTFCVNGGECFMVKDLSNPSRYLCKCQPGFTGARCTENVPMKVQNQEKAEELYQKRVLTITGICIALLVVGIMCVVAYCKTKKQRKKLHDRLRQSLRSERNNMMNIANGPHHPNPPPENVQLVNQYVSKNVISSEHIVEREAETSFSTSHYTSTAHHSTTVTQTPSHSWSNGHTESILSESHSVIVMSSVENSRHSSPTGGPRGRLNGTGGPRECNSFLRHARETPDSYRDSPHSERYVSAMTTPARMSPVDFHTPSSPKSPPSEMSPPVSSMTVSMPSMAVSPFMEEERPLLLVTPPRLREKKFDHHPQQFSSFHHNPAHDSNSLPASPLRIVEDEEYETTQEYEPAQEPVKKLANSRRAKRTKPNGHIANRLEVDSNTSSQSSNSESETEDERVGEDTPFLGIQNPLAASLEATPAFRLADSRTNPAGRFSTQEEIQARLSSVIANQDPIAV

[7] = system: Neuregulin-1 EGF-like domain; experiment: binders of neuregulin-1 EGF-like domain, primary screen, biochemical, small-molecule microarray, 635 nm fluorescence (AID 1081); conditions: small-molecule microarray binding, higher = more signal;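 also: binding of the protein to compounds printed on small-molecule microarray slides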
[8] = FRG1 promoter luciferase signal modulators, primary screen, FRG1 inhibition for FSHD, cell-based, C2C12 myotubes, firefly/Renilla luciferase, luminescence (AID 1084); conditions: higher = more signal, called active from +8 up or from −8 down
[9] = binders of probe aFST on microarray, primary screen, stem cell growth factor project, biochemical, small-molecule microarray, fluorescence 635/667 (AID 1086); conditions: higher = more signal;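 also: score merges 667 nm fluorescence with signal-to-noise of each printed compound spot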
[10] = binders of probe aHhip on microarray, primary screen, stem cell growth factor project, biochemical, small-molecule microarray, fluorescence 635/667 (AID 1087); conditions: higher = more signal;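 also: score merges spot fluorescence at 667nm with spot signal to noise ratio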
[11] = system: PRMT1 (protein arginine N-methyltransferase 1); experiment: PRMT1 binders on small-molecule microarrays, primary screen, biochemical, small-molecule microarray, 635 nm fluorescence (AID 1088); conditions: small-molecule microarray binding, higher = more signal;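 also: binding of Prmt1 protein to compounds spotted on small-molecule microarray slides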
[12] = yeast growth modulation, basal conditions, primary screen, YJM789 clinical isolate, OD600, 24 h (AID 1089);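 also: growth of clinical yeast isolate S. cerevisiae YJM 789 seeded 1000 cells per well; test concentration not given here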; conditions: S. cerevisiae YJM789 growth, higher = more signal, called active from +8 up or from −8 down
[13] = fission yeast growth modulation, primary screen, strain 972, OD600, 24 h, no modulator (AID 1090);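 also: basal condition with compound alone and no growth modifier present; test concentration not given here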; conditions: S. pombe 972 growth, higher = more signal, called active from +8 up or from −8 down
[14] = S. cerevisiae growth modulation with rapamycin, primary screen, strain BY4716, OD600, 96 h (AID 1091); conditions: higher = more signal, called active from +8 up or from −8 down; also: test concentration not given here
[15] = target: Torsin-1A-interacting protein 2 (Homo sapiens) (UniProt Q8NFQ8); experiment: LULL1 binders on small-molecule microarray, primary screen, cell lysate, human LULL1 lysate, 635/667 nm fluorescence (AID 1092); conditions: hLULL1 lysate binding, 635 nm fluorescence, higher = more signal;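 also: probe is lysate of COS7 cells overexpressing human LULL1; score merges per-feature 667 nm fluorescence with signal-to-noise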
Sequence of Torsin-1A-interacting protein 2 (Homo sapiens) (Q8NFQ8 whole entry, looked up): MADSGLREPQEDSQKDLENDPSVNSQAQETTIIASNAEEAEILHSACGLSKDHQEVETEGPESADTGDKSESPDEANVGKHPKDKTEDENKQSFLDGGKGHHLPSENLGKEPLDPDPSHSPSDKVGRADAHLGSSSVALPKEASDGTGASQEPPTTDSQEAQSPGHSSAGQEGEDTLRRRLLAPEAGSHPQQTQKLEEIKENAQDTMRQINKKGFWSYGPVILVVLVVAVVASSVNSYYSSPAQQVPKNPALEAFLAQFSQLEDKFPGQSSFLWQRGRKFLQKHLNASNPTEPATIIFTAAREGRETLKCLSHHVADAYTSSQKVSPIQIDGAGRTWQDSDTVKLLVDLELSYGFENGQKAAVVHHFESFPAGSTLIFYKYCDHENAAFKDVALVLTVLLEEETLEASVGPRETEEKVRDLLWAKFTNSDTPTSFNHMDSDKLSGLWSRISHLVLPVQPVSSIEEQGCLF

[16] = E. coli growth modulation, two-sided OD650, primary screen, E. coli filamentation project, strain DRC41, 24 h (AID 1093); conditions: OD650, 24 h, higher = more signal, called active from +8 up or from −8 down;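 also: MC1000 strain lacking acrAB efflux and sulA so SOS filamentation is blocked; test concentration not given here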
[17] = small-molecule microarray binders of probe aLefty2, primary screen, biochemical, biotinylated probe, 635/667 nm fluorescence (AID 1094); conditions: higher = more signal;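 also: score merges spot fluorescence near 667 nm with spot signal-to-noise ratio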
[18] = system: Noggin (protein binding on small-molecule microarray); experiment: Noggin binders on small-molecule microarray, primary screen, biochemical, 635/667 nm fluorescence (AID 1095); conditions: 635 nm fluorescence, higher = more signal;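 also: score merges 667 nm feature fluorescence with signal to noise over triplicate slides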
[19] = target: Neurogenic locus notch homolog protein 3 (Homo sapiens) (UniProt Q9UM47); experiment: NOTCH3 binders on small-molecule microarray, primary screen, biochemical, 635/667 nm fluorescence (AID 1096); conditions: NOTCH3 binding, 635 nm fluorescence, higher = more signal
Sequence of Neurogenic locus notch homolog protein 3 (Homo sapiens) (Q9UM47 whole entry, looked up): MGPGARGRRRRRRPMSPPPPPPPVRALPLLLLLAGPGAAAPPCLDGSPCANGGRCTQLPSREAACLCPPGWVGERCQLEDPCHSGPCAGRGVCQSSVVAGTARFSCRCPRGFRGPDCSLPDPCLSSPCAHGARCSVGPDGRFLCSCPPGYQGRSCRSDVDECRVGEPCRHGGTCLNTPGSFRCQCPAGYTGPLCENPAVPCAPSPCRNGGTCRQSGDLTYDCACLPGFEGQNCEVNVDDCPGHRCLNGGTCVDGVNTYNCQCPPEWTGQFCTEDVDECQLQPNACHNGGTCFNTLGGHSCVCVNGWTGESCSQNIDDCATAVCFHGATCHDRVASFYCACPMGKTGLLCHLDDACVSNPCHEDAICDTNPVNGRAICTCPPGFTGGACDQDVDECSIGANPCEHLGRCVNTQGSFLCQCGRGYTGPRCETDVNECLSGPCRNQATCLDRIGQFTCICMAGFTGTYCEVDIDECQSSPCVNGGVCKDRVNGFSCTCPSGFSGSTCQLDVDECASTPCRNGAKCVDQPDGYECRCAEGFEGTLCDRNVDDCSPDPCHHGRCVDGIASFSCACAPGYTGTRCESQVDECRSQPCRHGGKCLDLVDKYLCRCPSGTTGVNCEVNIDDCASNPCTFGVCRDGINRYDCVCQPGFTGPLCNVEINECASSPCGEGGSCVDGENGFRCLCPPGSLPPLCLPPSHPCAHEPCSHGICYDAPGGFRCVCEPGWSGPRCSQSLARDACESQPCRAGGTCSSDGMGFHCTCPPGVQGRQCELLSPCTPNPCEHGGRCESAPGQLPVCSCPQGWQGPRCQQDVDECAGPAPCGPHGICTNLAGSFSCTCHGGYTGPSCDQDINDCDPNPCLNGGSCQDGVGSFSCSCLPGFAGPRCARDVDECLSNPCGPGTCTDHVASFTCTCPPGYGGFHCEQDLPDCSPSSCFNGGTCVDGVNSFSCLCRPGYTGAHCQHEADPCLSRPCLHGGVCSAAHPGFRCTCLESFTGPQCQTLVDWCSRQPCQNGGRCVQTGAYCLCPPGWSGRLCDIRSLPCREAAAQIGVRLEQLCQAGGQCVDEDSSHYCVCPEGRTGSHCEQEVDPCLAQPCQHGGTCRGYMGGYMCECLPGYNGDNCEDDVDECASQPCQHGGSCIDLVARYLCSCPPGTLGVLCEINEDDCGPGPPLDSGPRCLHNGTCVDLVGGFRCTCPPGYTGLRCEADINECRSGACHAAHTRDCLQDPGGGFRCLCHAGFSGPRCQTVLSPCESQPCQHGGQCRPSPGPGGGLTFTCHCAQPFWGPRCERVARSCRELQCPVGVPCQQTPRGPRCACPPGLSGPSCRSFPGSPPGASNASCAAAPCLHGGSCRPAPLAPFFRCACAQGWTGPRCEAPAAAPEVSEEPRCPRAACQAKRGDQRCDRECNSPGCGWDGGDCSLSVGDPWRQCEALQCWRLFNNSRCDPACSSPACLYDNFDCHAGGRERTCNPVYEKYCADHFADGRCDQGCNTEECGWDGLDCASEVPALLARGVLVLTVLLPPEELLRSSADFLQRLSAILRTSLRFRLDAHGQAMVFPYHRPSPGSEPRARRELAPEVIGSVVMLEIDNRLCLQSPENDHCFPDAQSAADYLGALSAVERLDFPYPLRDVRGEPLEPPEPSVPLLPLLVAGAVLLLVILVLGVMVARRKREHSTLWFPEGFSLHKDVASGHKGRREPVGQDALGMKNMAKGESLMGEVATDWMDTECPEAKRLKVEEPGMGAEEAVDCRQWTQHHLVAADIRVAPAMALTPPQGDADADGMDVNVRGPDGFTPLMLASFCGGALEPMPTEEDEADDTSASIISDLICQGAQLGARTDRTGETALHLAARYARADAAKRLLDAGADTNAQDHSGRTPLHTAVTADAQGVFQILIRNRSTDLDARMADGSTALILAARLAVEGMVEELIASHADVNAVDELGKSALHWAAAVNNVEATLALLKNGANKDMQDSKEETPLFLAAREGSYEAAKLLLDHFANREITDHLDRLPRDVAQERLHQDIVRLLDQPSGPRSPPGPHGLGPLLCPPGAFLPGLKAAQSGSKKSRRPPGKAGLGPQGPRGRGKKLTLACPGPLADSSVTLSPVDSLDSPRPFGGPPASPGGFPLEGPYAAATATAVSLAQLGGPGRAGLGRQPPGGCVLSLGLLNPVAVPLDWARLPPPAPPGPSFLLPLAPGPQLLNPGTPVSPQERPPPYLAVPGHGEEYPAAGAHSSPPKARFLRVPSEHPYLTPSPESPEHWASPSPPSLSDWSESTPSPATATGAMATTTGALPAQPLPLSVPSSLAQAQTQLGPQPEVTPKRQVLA

[20] = small-molecule microarray binders of probe aEGFR, primary screen, biochemical, biotinylated probe, 635/667 nm fluorescence (AID 1097); conditions: higher = more signal;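 also: probe is a biotinylated anti-EGFR antibody binding compounds printed on slides; score combines fluorescence near 667 nm and signal to noise of each spot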

Row | SMILES | composite z-score [1] | composite z-score [2] | composite z-score [3] | composite z-score [4] | composite z-score [5] | composite z-score [6] | composite z-score [7] | z-score [8] | composite z-score [9] | composite z-score [10] | composite z-score [11] | z-score [12] | z-score [13] | z-score [14] | composite z-score [15] | z-score [16] | composite z-score [17] | composite z-score [18] | composite z-score [19] | composite z-score [20]
1 | Cc1ccc([C@H]2C(C(=O)O)=C[C@@H](C(C)C)N2S(=O)(=O)c2ccc(C)cc2)cc1 | -0.0974 | -0.304 | -0.0667 | 0.163 | 1.14 | 1.19 | 1.31 | -1.57 (inactive) | 0.384 | -0.287 | 0.425 | -0.763 (inactive) | 0.0459 (inactive) | -0.128 (inactive) | 3.51 | -0.678 (inactive) | -0.0598 | -0.0681 | 0.412 | -0.0457
2 | CCCCCCC#C[Si](O[C@H](c1ccccc1)c1cn([C@H](C)c2ccccc2)nn1)(C(C)C)C(C)C | -0.0028 | 0.247 | -0.083 | 0.291 | 0.315 | 0.114 | -0.333 | -0.532 (inactive) | -0.495 | 0.0147 | 0.789 | -0.285 (inactive) | 0.994 (inactive) | -0.0401 (inactive) | 0.828 | 1.33 (inactive) | -0.211 | 0.476 | 0.579 | -0.099
3 | CC(C)(C)OC(=O)CC[C@@]1(C(N)=O)N=C(c2ccc(OCCCO)cc2)O[C@@H]1c1ccccc1N=[N+]=[N-] | 0.0551 | 1.86 | 0.0354 | 1.23 | 1.46 | 0.798 | 1.36 | 3.06 (inactive) | 0.18 | -0.0645 | 1.16 | 0.745 (inactive) | -0.86 (inactive) | -0.579 (inactive) | 3.41 | 0.77 (inactive) | 0.0539 | 0.465 | 0.976 | -0.019
4 | Oc1ccc2cc[n+](Cc3cccc(OC(F)(F)F)c3)cc2c1 | -0.446 | 1.77 | -0.0841 | -0.0974 | 0.0892 | -0.322 | 0.921 | 0.498 (inactive) | 0.191 | 0.0749 | 0.488 | 0.573 (inactive) | 0.439 (inactive) | 4.58 (inactive) | 1.65 | 0.713 (inactive) | -0.0541 | 1.26 | 0.646 | -0.0177
5 | COc1ccccc1CN1C(=O)c2ccccc2[C@](Cc2ccccc2I)(C(=O)NC2CC2)[C@@H]1c1ccc(CO)cc1 | -0.532 | 0.46 | 0.0673 | 0.531 | 1.32 | 0.949 | 1.42 | -2.86 (inactive) | 0.653 | 0.136 | 1.54 | -0.357 (inactive) | 0.642 (inactive) | 2.01 (inactive) | 3.3 | 0.199 (inactive) | -0.117 | 1.1 | 1.06 | -0.0897
6 | CC(C)(C)OC(=O)CC[C@]1(C(=O)NCC(O)CO)N=C(c2ccc(OCCCO)cc2)O[C@H]1c1ccccc1CN=[N+]=[N-] (stereo not given in full) | 1.32 | 2.46 | 0.314 | 0.922 | 1.68 | 2.09 | 0.722 | 2.4 (inactive) | 1.68 | -0.0024 | 1.06 | -0.624 (inactive) | -0.867 (inactive) | -0.859 (inactive) | 3.59 | 0.301 (inactive) | 0.716 | 0.27 | 1.08 | 0.61
7 | CCCC[C@H]1C[C@@H]1[C@@H]1N(P(=O)(c2ccccc2)c2ccccc2)[C@](CO)(c2ccccc2)CC12CC2 | 0.488 | -0.363 | 0.0231 | 0.106 | 1.44 | 0.936 | 1.05 | 0.273 (inactive) | 1.03 | 0.235 | -0.153 | -0.485 (inactive) | -0.485 (inactive) | 5.22 (inactive) | 2.51 | -1.08 (inactive) | 0.325 | -0.686 | -0.318 | 0.0585
8 | CCN(CC)c1ccc(N2CC=CC34O[C@@H]5/C=C\CCCOC(=O)C5[C@H]3C(=O)N(CCCO)[C@@H]4C2=O)cc1 (stereo not given in full) | 0.485 | -0.701 | -0.113 | -0.883 | -0.991 | 1.45 | 0.657 | 2.31 (inactive) | -1.19 | -0.137 | 1.42 | -1.14 (inactive) | -0.249 (inactive) | -0.511 (inactive) | 3.65 | -0.204 (inactive) | -0.158 | -1.03 | -0.21 | -0.287
9 | [N-]=[N+]=Nc1ccccc1[C@@H]1OC(c2ccc(OCCCO)cc2)=N[C@]1(CCS(=O)(=O)c1ccccc1)C(=O)N1CCCCC1 | 1.78 | 1.25 | 0.206 | 0.77 | 1.6 | 1.37 | 1.29 | -1.72 (inactive) | 1.18 | -0.249 | 1.56 | 0.436 (inactive) | 1.15 (inactive) | 2.83 (inactive) | 2.83 | 0.106 (inactive) | 0.799 | 0.237 | 1.05 | 0.292
10 | O=C1OCC=C[C@H]2OC34C=CCN(CCN5CCOCC5)C(=O)[C@H]3N(CCCCCCO)C(=O)[C@@H]4[C@@H]12 (stereo not given in full) | -0.142 | 0.108 | -0.0785 | 0.0266 | -0.157 | 2.07 | 1.27 | 1.69 (inactive) | 0.334 | -0.364 | 0.171 | -1.4 (inactive) | -1.1 (inactive) | -0.918 (inactive) | 2.87 | -0.608 (inactive) | -0.0009 | 0.0056 | -0.0123 | 0.0792
11 | O=c1cccc(-c2ccccc2)o1 | -0.0048 | -0.313 | -0.0996 | 0.062 | 0.197 | -0.356 | 0.811 | 2.03 (inactive) | -0.0103 | 0.113 | -0.159 | -1.42 (inactive) | -3.79 (inactive) | -0.482 (inactive) | -0.568 | -0.528 (inactive) | -0.18 | -0.124 | -0.435 | -0.136
